The source made the active and inactive calls. Unless noted, the rule behind the calls is not given here.
Columns and labels:
[1] = system: Wnt5a (protein binding on small-molecule microarray); assay: small molecules binding Wnt5a protein – biophysical, small-molecule microarray, 635/667 nm fluorescence, primary screen (AID 1142); settings: 635 nm fluorescence, higher = more signal;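 note: fluorescence read at 667 nm with signal to noise per printed feature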
[2] = ATP-based viability of Huh7 replicon cells – cell-based, CellTiter-Glo luminescence, basal, 48 h, cytotoxicity control for HCV replication inhibitor project, primary screen (AID 1143); settings: higher = more signal, called active from +8 up or from −8 down;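 note: Huh7 hepatoma cells carrying a hepatitis C replication reporter with no stimulus; test concentration not given here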
[3] = Pseudomonas biofilm growth suppression – PAO1 strain, BacTiter-Glo luminescence, LB-PBS, primary screen (AID 1144); settings: P. aeruginosa PAO1 biofilm, 12 h, higher = more signal
[4] = basal CRE-LacZ reporter activity in PC12 – cell-based, unstimulated, primary screen (AID 1145); settings: no forskolin, luminescence, 4.5 h, higher = more signal, called active from +8 up or from −8 down
[5] = forskolin-driven CRE-LacZ activity in PC12 – cell-based, CRE-LacZ reporter, forskolin-stimulated, primary screen (AID 1146); settings: luminescence, 4.5 h, higher = more signal, called active from +8 up or from −8 down;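 note: PC12 cells with 6xCRE LacZ reporter stimulated by forskolin 10 µM; beta-galactosidase reporter signal reflecting CREB driven transcription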
[6] = target: Streptavidin (Streptomyces avidinii) (UniProt P22629); assay: compounds binding control protein streptavidin – biophysical, small-molecule microarray, 635/667 nm fluorescence, artefact control for SMM compound annotation, primary screen (AID 1147); settings: higher = more signal;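 note: signal reflects streptavidin binding to arrayed compounds as a control protein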
[7] = probe aInhba binding on compound microarray – biochemical, small-molecule microarray, 635/667 nm fluorescence, primary screen (AID 1148); settings: higher = more signal;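 note: score merges 667nm spot fluorescence with signal-to-noise for antibody binding to printed compounds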
[8] = target: Torsin-1A (Homo sapiens) (UniProt O14656); assay: TOR1A wild-type binding on microarray – cell lysate, small-molecule microarray, lysate, 635/667 nm, primary screen (AID 1149); settings: COS7 hTOR1A-WT lysate, 635 nm fluorescence, higher = more signal
[9] = target: Torsin-1A (Homo sapiens) (UniProt O14656); assay: torsin A mutant lysate binding on microarrays – cell lysate, small-molecule microarray, COS7 lysate, 635/667 nm fluorescence, primary screen (AID 1150); settings: COS7 hTOR1A mutant lysate, 635 nm fluorescence, higher = more signal;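 note: score pools 667 nm emission and signal to noise measuring lysate protein binding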
[10] = system: Sonic hedgehog protein (Shh); assay: Sonic hedgehog microarray binding compounds – biochemical, small-molecule microarray, 635/667 nm fluorescence, primary screen (AID 1151); settings: 635 nm fluorescence, higher = more signal;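 note: Shh protein binding to compounds spotted on small-molecule microarray slides; score combines spot fluorescence intensity with signal-to-noise across triplicate slides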

Torsin-1A (Homo sapiens), sequence (O14656 whole entry, looked up): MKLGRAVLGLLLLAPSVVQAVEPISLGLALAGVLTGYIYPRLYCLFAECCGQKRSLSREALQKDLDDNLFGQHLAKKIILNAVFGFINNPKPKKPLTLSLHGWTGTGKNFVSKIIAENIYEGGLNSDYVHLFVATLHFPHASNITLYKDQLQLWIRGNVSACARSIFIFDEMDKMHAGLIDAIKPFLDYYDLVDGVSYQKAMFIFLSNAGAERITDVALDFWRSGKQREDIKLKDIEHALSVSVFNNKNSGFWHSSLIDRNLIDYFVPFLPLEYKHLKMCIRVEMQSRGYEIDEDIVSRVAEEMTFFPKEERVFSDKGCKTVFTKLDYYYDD
Streptavidin (Streptomyces avidinii), sequence (P22629 whole entry, looked up): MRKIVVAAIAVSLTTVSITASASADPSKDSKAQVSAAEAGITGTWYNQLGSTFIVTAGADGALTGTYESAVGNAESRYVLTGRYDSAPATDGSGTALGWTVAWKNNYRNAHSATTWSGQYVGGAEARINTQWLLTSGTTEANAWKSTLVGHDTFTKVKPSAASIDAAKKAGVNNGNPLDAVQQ

SMILES	composite z-score [1]	z-score [2]	z-score [3]	z-score [4]	z-score [5]	composite z-score [6]	composite z-score [7]	composite z-score [8]	composite z-score [9]	composite z-score [10]
CCOC(=O)C1=CC[C@@H](c2ccc(F)cc2)N(S(=O)(=O)c2ccc(C)cc2)[C@H]1c1ccc([N+](=O)[O-])cc1	0.0382	-2.52 (inactive)	-1.24 (inactive)	-1.73 (inactive)	0.66 (inactive)	0.812	0.0131	-0.116	0.599	-0.0316
COc1ccc([Si](C)(C)[C@H]2[C@H](CCO)O[C@@]3(C(=O)N(Cc4ccccc4)c4ccc(N(C=O)c5ccccc5)cc43)[C@@H]2C)cc1	0.078	-6.74 (inactive)	-0.862 (inactive)	2.08 (inactive)	-0.993 (inactive)	0.593	0.122	-0.0549	0.865	1.52
CCC[C@@H]1[C@@H](Sc2ccccc2)[C@@H](C(=O)O)[C@H](c2ccc(C)cc2)N1S(=O)(=O)c1ccc(C)cc1	0.664	-1.72 (inactive)	-1.96 (inactive)	-0.471 (inactive)	-0.722 (inactive)	1.67	0.0921	0.26	0.165	0.641
CCOC(=O)C1=CC[C@@H](c2ccccc2)N(S(=O)(=O)c2ccc(C)cc2)[C@H]1C#N	0.114	-1.82 (inactive)	0.184 (inactive)	-0.48 (inactive)	3.56 (inactive)	0.93	0.134	0.0439	0.189	-0.707
COCCOC(=O)N1C(=O)[C@@]2(c3cc(C#Cc4ccc(OC)cc4)ccc31)[C@H](C(=O)N1CCCCCCC1)[C@H]1C(=O)O[C@H](c3ccccc3)[C@H](c3ccccc3)N1[C@@H]2c1ccccc1OCCO	1.15	-0.751 (inactive)	-1.4 (inactive)	-1.42 (inactive)	0.323 (inactive)	1.53	1.59	1.43	1.18	1.9
C=CCC(OC(C)=O)[C@@H]1[C@@H](N(Cc2cccc3ccccc23)C(=O)c2ccc(-c3ccccc3)cc2)c2cc(OCCCO)ccc2N1C(=O)c1ccc2ccccc2n1 (stereo not given in full)	-0.133	-0.205 (inactive)	0.409 (inactive)	0.106 (inactive)	0.481 (inactive)	0.582	0.195	0.178	0.309	0.664
C=C(/C(=C/C[C@H](OC(=O)c1ccncc1)c1ccccc1OCCO)c1cc(C(=O)OC)ccc1OC)C(C)C	0.913	-1.5 (inactive)	-0.439 (inactive)	6.99 (inactive)	0.644 (inactive)	-0.0945	-0.0375	0.712	0.441	1.74
COC(=O)[C@@]1(Cc2ccc(OC)cc2)[C@H]2c3cc(C(=O)N(C)C)n(Cc4ccsc4Br)c3C[C@H]2CN1C(=O)c1ccccc1	0.286	-0.21 (inactive)	0.00572 (inactive)	0.597 (inactive)	0.217 (inactive)	0.705	0.571	-0.0008	0.808	0.105
C[C@H]1NC(=O)C([C@@H](C)OCc2ccccc2)NC(=O)[C@@]23C(=O)N[C@@H](Cc4ccccc4)C2[C@H](C)[C@@]2(C)O[C@H]2C3/C=C/C/C=C\CNC1=O (stereo not given in full)	0.0077	-1.16 (inactive)	1.3 (inactive)	4.12 (inactive)	-0.836 (inactive)	-0.556	-0.179	0.378	0.352	0.551
CCCCN1CC=CC23O[C@@H]4C=CCOC(=O)[C@@H]4[C@H]2C(=O)N(C(CO)C(C)C)[C@@H]3C1=O (stereo not given in full)	-0.0661	0.233 (inactive)	0.946 (inactive)	0.463 (inactive)	0.547 (inactive)	-0.507	-0.34	-0.241	-0.436	0.605
O=C1c2ccccc2[C@](Cc2ccccc2I)(C(=O)O)[C@H](c2ccc(CO)cc2)N1Cc1ccccc1	0.303	-2.39 (inactive)	-0.718 (inactive)	0.0548 (inactive)	0.131 (inactive)	0.201	0.0627	0.363	0.0706	-0.282
COCCOC(=O)N1C(=O)[C@@]2(c3cc(C#Cc4ccc(OC)cc4)ccc31)[C@H](c1ccc(OCCO)cc1)N1[C@H](c3ccccc3)[C@H](c3ccccc3)OC(=O)[C@H]1[C@@H]2C(=O)N1CCCCCCC1	0.713	-3.28 (inactive)	-1.44 (inactive)	0.891 (inactive)	-0.498 (inactive)	2.42	1.65	0.666	1.71	2.02
CC(C)CNC(=O)[C@@H]1c2ccccc2C(=O)N(Cc2ccccc2Cl)[C@H]1c1ccc(CO)cc1	-0.0721	-0.121 (inactive)	-0.431 (inactive)	-0.179 (inactive)	-0.867 (inactive)	-0.222	-0.204	0.0521	0.13	0.145
[N-]=[N+]=NCc1ccccc1C[C@]1(C(=O)N2CCCCC2)N=C(c2ccc(OCCCO)cc2)O[C@H]1c1ccccc1	0.601	-5.06 (inactive)	-0.307 (inactive)	-0.0017 (inactive)	-0.964 (inactive)	0.483	-0.0471	0.81	0.139	-0.655
C=C(CCCC)C(=O)CC[C@H](OC(C)=O)c1ccccc1OCCO	0.241	-4.57 (inactive)	1.09 (inactive)	8.25 (active)	-0.195 (inactive)	-0.478	0.0902	-1.49	-0.447	1.42
C[N+](C)(C)CCCCCCNC(=O)[C@H]1C[C@H]2C(=O)NCC(=O)N2[C@H]1c1cccc(OCCO)c1	-0.196	-0.103 (inactive)	0.052 (inactive)	-0.675 (inactive)	-0.487 (inactive)	-0.518	-0.14	1.1	0.781	2.17
CC(C)C[C@@H]1NC(=O)[C@@H]2C[C@H](C(=O)NCCCC[N+](C)(C)C)[C@H](c3ccc(O)cc3)N2C1=O	0.814	-0.394 (inactive)	-1.08 (inactive)	0.285 (inactive)	-0.387 (inactive)	0.0306	0.0669	1.47	1.2	2.13
COCCOC(=O)N1C(=O)[C@@]2(c3cc(C#CCCO)ccc31)[C@H](C(=O)N1CCN(c3ncccn3)CC1)[C@H]1C(=O)O[C@H](c3ccccc3)[C@H](c3ccccc3)N1[C@@H]2c1ccc(O)cc1	0.15	-1.79 (inactive)	-0.798 (inactive)	0.484 (inactive)	0.268 (inactive)	-0.269	-0.291	-0.144	0.522	1.11
[N-]=[N+]=NCc1ccccc1[C@@H]1OC(c2ccc(OCCCO)cc2)=N[C@]1(Cc1ccccc1)C(=O)NCc1ccccc1	0.609	-2.86 (inactive)	-0.338 (inactive)	-0.585 (inactive)	0.0071 (inactive)	1.24	-0.0267	0.823	1.1	-0.471
CC(C)N1CC=CC23O[C@@H]4C=CCCOC(=O)C4[C@H]2C(=O)N(CCCCCO)[C@@H]3C1=O (stereo not given in full)	-0.135	0.317 (inactive)	-1.18 (inactive)	0.199 (inactive)	-0.695 (inactive)	1.88	-0.224	-1.35	-1.12	0.0551
C=CCC(OC(C)=O)[C@@H]1[C@@H](N(Cc2ccc(-c3cccc(C(F)(F)F)c3)o2)C(=O)c2cccc3ccccc23)c2cc(OCCCO)ccc2N1C(=O)c1ccc2ccccc2c1 (stereo not given in full)	-0.12	-1.6 (inactive)	-0.924 (inactive)	-0.71 (inactive)	0.942 (inactive)	-0.332	-0.118	-0.0205	-0.0418	1.23
COc1ccc(CCNC(=O)[C@@]2(Sc3ccc(C)cc3)CC(=O)N(Cc3cc(C(F)(F)F)cc(C(F)(F)F)c3)[C@@H]2c2ccc(CO)cc2)cc1	-0.668	0.305 (inactive)	0.731 (inactive)	0.495 (inactive)	0.84 (inactive)	-0.959	-0.127	-1.43	-1.53	-2.14
CC(C)[Si](C#CCCCC#N)(O[C@H](c1ccccc1)c1cn([C@H](C)c2ccccc2)nn1)C(C)C	0.0952	-1.75 (inactive)	-0.0514 (inactive)	-0.23 (inactive)	0.301 (inactive)	0.492	0.0183	0.0529	0.28	1.09
Cc1ccc(S[C@]2(C(=O)NCCN3CCOCC3)CC(=O)N(C3CCCCC3)[C@@H]2c2ccc(CO)cc2I)cc1	0.328	-2.19 (inactive)	-0.435 (inactive)	-0.231 (inactive)	0.341 (inactive)	1.24	-0.117	0.383	1.15	1.94
N#Cc1ccc(C(O)C2C=CC3C(=O)NC(=O)C3N2Nc2ccccn2)cc1 (stereo not given)	-0.0926	-0.0103 (inactive)	-1.11 (inactive)	0.243 (inactive)	-0.345 (inactive)	0.126	-0.0427	0.166	0.241	-0.301
C=CCC(OC(C)=O)[C@@H]1[C@@H](N(Cc2ccc(-c3ccccc3)cc2)C(=O)c2ccc(C)cc2)c2cc(OCCCO)ccc2N1C(=O)c1ccc2ccccc2c1 (stereo not given in full)	0.0548	-0.715 (inactive)	0.137 (inactive)	1.97 (inactive)	0.179 (inactive)	0.122	0.108	0.222	-0.0531	0.587
